Data from PubChem BioAssay (Tox21).
Records with an inconclusive call do not appear. Entries that show only a call come without a potency. A structure can be active in one record and inactive in another. Calls of active or inactive are those of the source. Unless noted, the call rests on the fitted dose curve; in most records, active means well fitted curve in the direction sought with a large enough effect in the repeat runs; inconclusive means weak or mixed curves; inactive means no such curve, though single readings can be large; an effect the other way counts as inactive or inconclusive.

Assays:
[1] = biological target: Retinoic acid receptor RXR-alpha (Homo sapiens) (UniProt P19793); experiment: qHTS assay to identify small molecule agonists of the RXR signaling pathway (AID 1159527; calls by dose curve; further: nearly all actives have a fitted effect of over 35% in size; further: potency means the concentration at half of the fitted maximal effect)
Summary of the method: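 Agonist mode; 9-cis retinoic acid positive control. HEK 293T UAS-bla reporter cells, 2% charcoal-stripped FBS, 16 hr compound exposure at 37 C/5% CO2. LiveBLAzer B/G FRET substrate 2 hr RT; ex 405, em 460/530 nm.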

[2] = qHTS assay to identify small molecule agonists of the RXR signaling pathway - cell viability counter screen (AID 1159529); further: nearly all actives have a fitted effect of over 50% in size; further: potency means the concentration at half of the fitted maximal effect
Summary of the method: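 Luminescence from CellTiter-Glo (30 min, RT) measured viability in the same wells as the beta-lactamase reporter readout. Cells: GeneBLAzer RXR-alpha HEK 293T, 2% charcoal-stripped FBS. Compound exposure 16 hr, 37 C.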

[3] = qHTS assay to identify small molecule antagonists of the retinoid acid receptor (RAR) signaling pathway - cell viability counter screen (AID 1159551); further: nearly all actives have a fitted effect of over 35% in size
Summary of the method: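 Seed C3RL4 cells; next day add compound, then retinol to 1 uM final; incubate 6 h at 37 C; add CellTiter-Glo; read luminescence after 30 min at RT.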

[4] = qHTS assay to identify small molecule antagonists of the estrogen related receptor (ERR) signaling pathway from Tox21 library - cell viability counter screen (AID 1224834); further: nearly all actives have a fitted effect of over 30% in size
Summary of the method: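 CellTiter-Fluor fluorescence measured; ERR cells; 17.5 h compound incubation at 37 C; 30 min reagent step.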

[5] = biological target: Luciferin 4-monooxygenase (Photinus pyralis) (UniProt P08659); experiment: qHTS assay to identify small molecule inhibitors of firefly luciferase (AID 1224835); further: nearly all actives have a fitted effect of over 25% in size
Summary of the method: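 Biochemical qHTS: compounds run as interplate titrations against purified firefly enzyme, with D-luciferin and ATP each at its KM concentration. Light output recorded by CCD imaging.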

[6] = qHTS assay to identify small molecule agonists of the constitutive androstane receptor (CAR) signaling pathway - cell viability counter screen (AID 1224836); further: nearly all actives have a fitted effect of over 45% in size
Summary of the method: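 Viability read-out: CellTiter-Fluor fluorescence after 23 h compound exposure at 37 C/5% CO2 in double-stable HepG2-CYP2B6-hCAR cells, with PK11195 present at 0.75 uM final; compounds tested in 15-point titration.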

[7] = qHTS assay to identify small molecule antagonists of the constitutive androstane receptor (CAR) signaling pathway - cell viability counter screen (AID 1224837); further: nearly all actives have a fitted effect of over 45% in size
Summary of the method: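 Using CellTiter-Fluor, viability is scored in HepG2 cells stably carrying hCAR and a 2.2kb CYP2B6 reporter after 23 hr compound exposure across 15 concentrations, with CITCO present at 50 nM.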

[8] = biological target: Nuclear receptor subfamily 1 group I member 3 (Homo sapiens) (UniProt Q14994); experiment: qHTS assay to identify small molecule antagonists of the constitutive androstane receptor (CAR) signaling pathway (AID 1224838);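 further: HepG2 cells stably expressing hCAR with CYP2B6 luciferase reporter stimulated by CITCO; nearly all actives have a fitted effect of over 40% in size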
Summary of the method: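 Reporter luminescence was quantified after 24 h exposure of hCAR/CYP2B6-2.2kb double-stable HepG2 cells to compounds at 15 concentrations in the presence of 50 nM CITCO final.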

[9] = biological target: Nuclear receptor subfamily 1 group I member 3 (Homo sapiens) (UniProt Q14994); experiment: qHTS assay to identify small molecule agonists of the constitutive androstane receptor (CAR) signaling pathway (AID 1224839); further: nearly all actives have a fitted effect of over 15% in size; further: potency means the concentration at half of the fitted maximal effect;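 on activation: HepG2 cells stably carrying human CAR and a CYP2B6 luciferase reporter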
Summary of the method: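 Luminescence read-out (ONE-Glo, 30 min, room temperature) from double-stable HepG2-CYP2B6-hCAR cells exposed 24 h to 15-point compound series in presence of 0.75 uM PK11195 final.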

[10] = qHTS assay to identify small molecule antagonists of the estrogen related receptor signaling pathway with the pleiotropic PPARgamma coactivator (PGC) from Tox21 10K library - cell viability counter screen (AID 1224840; active means well fitted cell-killing curve with a large enough effect in the repeat runs, not every such curve was filed as active; further: nearly all actives have a fitted effect of over 40% in size)
Summary of the method: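 Here the PGC/ERR cells serve as a cytotoxicity control: they are exposed to compounds for 17.5 hours at 37 C, and live-cell signal is quantified using CellTiter-Fluor fluorescence.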

[11] = qHTS assay to identify small molecule antagonists of the estrogen related receptor signaling pathway with the pleiotropic PPARgamma coactivator (PGC) from Tox21 10K library (AID 1224841; call rule not given here; further: actives are mostly falling curves and most rising ones were filed inactive; nearly all actives have a fitted effect of over 50% in size)
Summary of the method: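 Each well held 2,000 PGC/ERR cells, pre-incubated six hours (37 C, 5% CO2). Test substances in DMSO were added by pin tool and left for 18 h at 37 C before luciferase detection by One-Glo.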

[12] = qHTS assay to identify small molecule agonists of the estrogen related receptor signaling pathway with the pleiotropic PPARgamma coactivator (PGC) from Tox21 10K library (AID 1224842); further: nearly all actives have a fitted effect of over 15% in size
Summary of the method: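 PGC/ERR reporter cell line, 2,000 cells per well, incubated 6 h at 37 C before 23 nL compound in DMSO was added. After 18 h at 37 C, One-Glo luminescence read following 30 min at room temperature.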

[13] = biological target: Thyrotropin receptor (Homo sapiens) (UniProt P16473); experiment: qHTS assay to identify small molecule agonists of the thyroid stimulating hormone receptor (TSHR) signaling pathway (AID 1224843; calls by dose curve; further: nearly all actives have a fitted effect of over 45% in size)
Summary of the method: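 TSHR-HEK293 cells in agonist mode, 30 min room-temperature step, then cAMP measured by competitive HTRF (cAMP-d2 with anti-cAMP cryptate) after 1 h at room temperature. Tested at 15 concentrations in triplicate.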

[14] = qHTS assay to identify small molecule agonists of the hypoxia (HIF-1) signaling pathway - cell viability counter screen (AID 1224844; calls by dose curve; further: nearly all actives have a fitted effect of over 50% in size)
Summary of the method: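 Multiplexed with the HRE beta-lactamase assay, this viability read used CellTiter-Glo luminescence (30 min, RT) on HRE-bla ME-180 cells treated 17 hrs with compounds in 0.5% dialyzed FBS medium.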

[15] = qHTS assay to identify small molecule agonists of H2AX (AID 1224845; active means well fitted activation curve with a large enough effect in the signal ratio in the repeat runs, not every such curve was filed as active; the % refers to the signal ratio)
Summary of the method: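 Wild-type CHO-K1 cells, plated overnight, exposed 3hr at 37C to 15 concentrations (0.76% DMSO final). Lysed, then HTRF anti-pH2AX (S139) cryptate and anti-H2AX-d2 antibodies, 24 hr room temperature; 665/620 nm emission read.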

[16] = qHTS assay to identify small molecule agonists of the hypoxia (HIF-1) signaling pathway (AID 1224846; active means well fitted activation curve with a large enough effect in the signal ratio in the repeat runs, not every such curve was filed as active; the % refers to the signal ratio)
Summary of the method: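 Hypoxia-pathway activation was scored as increased beta-lactamase from an HRE-controlled reporter in ME-180 cells; plated at 2,000 cells per well with 0.5% dialyzed FBS, they were exposed 17 hrs to compounds and then given CCF4-AM.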

[17] = qHTS assay to identify small molecule antagonists of the retinoic acid receptor (RAR) signaling pathway (AID 1159552; further: nearly all actives have a fitted effect of over 50% in size)
Summary of the method: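 Luminescence from a RARE luciferase reporter in C3RL4 cells served as read-out. Cells received compounds together with 1 uM final retinol and incubated 6 hr at 37 C before detection reagent was added for 30 min at room temperature.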

[18] = qHTS assay to identify small molecule antagonists of the estrogen related receptor (ERR) signaling pathway - cell viability counter screen (AID 1224818);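 further: viability measured after 17.5 h of compound exposure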
Summary of the method: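 In the same ERR cell assay, compound-treated wells (17.5 h, 37 C) were multiplexed with a fluorogenic viability reagent, CellTiter-Fluor, read after 30 min to flag cytotoxic substances.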

[19] = qHTS assay to identify small molecule antagonists of the estrogen related receptor signaling pathway with the pleiotropic PPARgamma coactivator (PGC) cell viability counter screen (AID 1224822)
Summary of the method: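 Compounds in DMSO, with positive and negative controls, were applied to PGC/ERR cells (2,000/well) and left 17.5 h at 37 C before CellTiter-Fluor detection.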

[20] = qHTS assay to identify small molecule agonists of the retinoic acid receptor (RAR) signaling pathway (AID 1159553); settings: C3RL4 RARE luciferase reporter, agonist, 6 h; activation: at 73.3 µM (top of the series) unless noted
Summary of the method: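 Activation of retinol signaling was monitored via a RARE luciferase reporter in C3RL4 cells. After 6 hr compound treatment at 37 C, detection reagent was added for 30 min at room temperature before luminescence reading.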

Chain of Luciferin 4-monooxygenase (Photinus pyralis) (P08659 whole entry, looked up): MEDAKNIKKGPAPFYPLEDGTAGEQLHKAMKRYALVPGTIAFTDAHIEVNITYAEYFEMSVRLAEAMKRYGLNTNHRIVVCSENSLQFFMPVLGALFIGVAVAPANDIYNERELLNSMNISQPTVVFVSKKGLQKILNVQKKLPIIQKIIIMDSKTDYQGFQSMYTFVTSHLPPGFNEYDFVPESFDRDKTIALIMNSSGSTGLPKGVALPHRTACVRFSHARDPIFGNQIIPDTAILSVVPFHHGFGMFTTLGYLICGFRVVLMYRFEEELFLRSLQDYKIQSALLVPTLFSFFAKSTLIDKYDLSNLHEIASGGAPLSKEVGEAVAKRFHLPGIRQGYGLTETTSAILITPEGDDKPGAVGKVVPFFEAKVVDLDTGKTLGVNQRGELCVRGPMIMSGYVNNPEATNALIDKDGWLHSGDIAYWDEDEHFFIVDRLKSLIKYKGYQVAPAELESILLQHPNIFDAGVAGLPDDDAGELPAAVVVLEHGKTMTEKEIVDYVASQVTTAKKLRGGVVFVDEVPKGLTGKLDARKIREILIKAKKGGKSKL
Chain of Nuclear receptor subfamily 1 group I member 3 (Homo sapiens) (Q14994 whole entry, looked up): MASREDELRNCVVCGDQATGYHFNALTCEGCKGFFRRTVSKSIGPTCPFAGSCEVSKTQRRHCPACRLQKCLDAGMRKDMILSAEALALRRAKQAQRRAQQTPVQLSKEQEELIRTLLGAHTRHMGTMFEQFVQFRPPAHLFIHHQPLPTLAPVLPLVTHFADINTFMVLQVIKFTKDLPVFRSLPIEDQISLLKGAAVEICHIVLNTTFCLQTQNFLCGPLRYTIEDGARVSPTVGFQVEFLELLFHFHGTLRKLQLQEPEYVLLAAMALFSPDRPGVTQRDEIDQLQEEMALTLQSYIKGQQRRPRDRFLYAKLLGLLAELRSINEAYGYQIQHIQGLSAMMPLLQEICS
Chain of Thyrotropin receptor (Homo sapiens) (P16473 whole entry, looked up): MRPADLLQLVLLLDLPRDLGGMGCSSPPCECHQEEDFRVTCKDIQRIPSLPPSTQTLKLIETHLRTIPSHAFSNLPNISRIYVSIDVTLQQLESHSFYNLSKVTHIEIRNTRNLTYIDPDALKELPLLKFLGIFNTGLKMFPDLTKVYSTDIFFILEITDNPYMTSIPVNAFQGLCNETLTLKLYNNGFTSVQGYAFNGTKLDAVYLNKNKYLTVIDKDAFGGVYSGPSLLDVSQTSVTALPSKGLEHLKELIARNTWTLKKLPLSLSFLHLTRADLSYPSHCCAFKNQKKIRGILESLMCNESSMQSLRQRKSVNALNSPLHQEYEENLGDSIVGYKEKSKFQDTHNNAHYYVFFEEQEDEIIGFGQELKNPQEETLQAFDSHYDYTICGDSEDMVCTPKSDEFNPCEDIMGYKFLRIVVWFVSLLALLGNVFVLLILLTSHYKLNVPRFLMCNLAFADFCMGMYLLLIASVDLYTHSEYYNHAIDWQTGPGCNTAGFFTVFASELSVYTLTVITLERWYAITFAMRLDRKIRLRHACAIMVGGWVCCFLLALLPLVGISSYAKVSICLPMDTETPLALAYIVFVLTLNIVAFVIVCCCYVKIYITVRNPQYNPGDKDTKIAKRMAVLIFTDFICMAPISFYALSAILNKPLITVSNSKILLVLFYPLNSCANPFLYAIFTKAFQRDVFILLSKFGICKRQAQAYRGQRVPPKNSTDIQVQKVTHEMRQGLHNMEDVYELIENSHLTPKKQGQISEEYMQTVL
Chain of Retinoic acid receptor RXR-alpha (Homo sapiens) (P19793 whole entry, looked up): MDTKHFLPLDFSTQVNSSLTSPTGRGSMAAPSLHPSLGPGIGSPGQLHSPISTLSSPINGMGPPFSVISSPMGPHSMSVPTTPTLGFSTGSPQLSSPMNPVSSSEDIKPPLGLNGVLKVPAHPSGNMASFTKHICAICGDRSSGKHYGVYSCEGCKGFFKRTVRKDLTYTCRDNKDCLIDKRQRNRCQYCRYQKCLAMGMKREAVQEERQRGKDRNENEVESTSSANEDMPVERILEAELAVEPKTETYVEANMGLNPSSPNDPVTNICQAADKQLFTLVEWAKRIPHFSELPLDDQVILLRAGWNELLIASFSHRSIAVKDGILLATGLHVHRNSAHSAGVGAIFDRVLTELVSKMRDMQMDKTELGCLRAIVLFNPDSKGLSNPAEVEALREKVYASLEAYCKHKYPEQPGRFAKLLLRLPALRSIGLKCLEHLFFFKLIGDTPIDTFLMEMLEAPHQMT

| SMILES | Potency [1] | Potency [2] | outcome [3] | Potency [4] | Potency [5] | Potency [6] | Potency [7] | Potency [8] | Potency [9] | Potency [10] | Potency [11] | outcome [12] | Potency [13] | Potency [14] | Potency [15] | outcome [16] | Potency [17] | outcome [18] | outcome [19] | Potency [20] |
| --- | --- | --- | --- | --- | --- | --- | --- | --- | --- | --- | --- | --- | --- | --- | --- | --- | --- | --- | --- | --- |
| O=[N+]([O-])c1ccc(Oc2ccc(Cl)cc2Cl)cc1 | 0.696 µM (active) | 43.9 µM (active) and inactive | inactive | inactive | inactive | inactive | inactive | inactive | 54.8 µM (active) and inactive | inactive | inactive | inactive | inactive | inactive | inactive | inactive | – | – | – | – |
| O=c1[nH]c2ccccc2c(=O)o1 | inactive | inactive | inactive | inactive | inactive | inactive | inactive | inactive | inactive | inactive | – | – | inactive | inactive | inactive | inactive | inactive | – | – | – |
| ClCCBr | inactive | inactive | inactive | inactive | inactive | inactive | inactive | inactive | inactive | inactive | inactive | inactive | inactive | inactive | inactive | inactive | – | – | – | – |
| Cc1ccccc1O | inactive | inactive | inactive | inactive | inactive | inactive | inactive | inactive | inactive | inactive | – | – | inactive | inactive | inactive | inactive | inactive | – | – | – |
| CC(Br)C(=O)O (stereo unspecified) | inactive | inactive | inactive | inactive | inactive | inactive | inactive | inactive | inactive | inactive | – | – | inactive | inactive | inactive | inactive | inactive | – | – | – |
| COP(N)(=O)SC (stereo unspecified) | inactive | inactive | inactive | inactive | inactive | inactive | inactive | inactive | inactive | inactive | – | – | – | inactive | inactive | inactive | inactive | – | – | – |
| CC(NC(C)(C)C)C(=O)c1cccc(Cl)c1 (stereo unspecified) | inactive | inactive | inactive | inactive | inactive | inactive | inactive | – | – | inactive | – | – | – | inactive | inactive | – | – | inactive | inactive | – |
| CCCCCCCCCl | inactive | inactive | inactive | inactive | inactive | inactive | inactive | – | – | inactive | – | – | – | inactive | inactive | inactive | inactive | – | – | – |
| CC(=O)C=C(C)C | inactive | inactive | inactive | inactive | inactive | inactive | inactive | inactive | inactive | inactive | inactive | inactive | inactive | inactive | inactive | inactive | – | – | – | inactive |
| CCNc1nc(NC(C)C)nc(SC)n1 | inactive | inactive | inactive | inactive | inactive | inactive | inactive | inactive | 48.6 µM (active) | inactive | – | – | inactive | inactive | inactive | inactive | – | – | – | – |
